The source of these data is PubChem BioAssay (Tox21).

Experiment [1] is described as follows: qHTS assay for small molecule agonists of the p53 signaling pathway (AID 651631; calls by dose curve; further: nearly all actives have a fitted effect of over 15% in size; further: potency means the concentration at half of the fitted maximal effect). An outline of the steps: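 Readout was fluorescence from the LiveBLAzer FRET substrate, applied for 2 h at room temperature after 16 h compound exposure at 37 °C. Cells were the p53RE-bla HCT-116 line, with beta-lactamase driven by p53 response elements.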
Experiment [2] is described as follows: qHTS assay for small molecules that induce genotoxicity in human embryonic kidney cells expressing luciferase-tagged ATAD5 (AID 651632). Further: nearly all actives have a fitted effect of over 15% in size. An outline of the steps:
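ATAD5-luc HEK293T, 2,000 cells/well; cpd or DMSO pin-transferred; 16 hr, 37C/5% CO2; Amplite 30 min RT; luminescence.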
(Quantitative high-throughput screening tests each substance at several concentrations.)

A short description of experiment [3]: qHTS assay for small molecule agonists of the p53 signaling pathway - cell viability (AID 651633; calls by dose curve; further: nearly all actives have a fitted effect of over 30% in size; further: potency means the concentration at half of the fitted maximal effect). An outline of the steps: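 p53RE-bla cells were treated with compound for 16 hours at 37 C. Cytotoxicity was then measured as CellTiter-Glo luminescence after 30 min at room temperature.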
The nature of experiment [4]: qHTS assay for small molecules that induce genotoxicity in human embryonic kidney cells expressing luciferase-tagged ATAD5 - cell viability (AID 651634; calls by dose curve; further: nearly all actives have a fitted effect of over 25% in size). An outline of the steps: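 Fluorescence from CellTiter-Fluor, reporting protease activity within live cells, served as the viability read-out. HEK293T cells carrying luciferase-tagged ATAD5 had been treated with compound for 15.5 hr at 37C.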

Experiment [5] can be described thus: qHTS assay for small molecule disruptors of the mitochondrial membrane potential - cell viability (AID 720634; calls by dose curve;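 further: human HepG2 liver cancer cells; series mostly up to about 83 µM; nearly all actives have a fitted effect of over 20% in size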). An outline of the steps:
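Cells: HepG2, 2,000/well, attached overnight. Compound 1 hr, 37 C/5% CO2. +m-MPI dye, +CellTiter-Glo 30 min RT. Readout: luminescence (ATP).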

Experiment [6] in a line: qHTS assay for small molecule disruptors of the mitochondrial membrane potential (AID 720635). Further: potency means the concentration at half of the fitted maximal effect. An outline of the steps:
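HepG2 cells exposed to compound 1 hr at 37C, then Mito-MPS dye 30 min. Ratio read of aggregate (540/590 nm) versus monomer (490/535 nm) fluorescence.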

The nature of experiment [7]: qHTS assay to test for compound auto fluorescence at 535 nm (green) in HepG2 cells (AID 720675).
A short description of experiment [8]: qHTS assay to test for compound auto fluorescence at 460 nm (blue) in HEK293 cells (AID 720678). Further: potency means the concentration at half of the fitted maximal effect. An outline of the steps: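 After cell attachment (4-5 hr, 37C), compounds were pinned onto HEK293 monolayers in 10% dialyzed FBS medium. The blue channel (405/460 nm) was read following overnight culture. Equivalency was calculated against triamterene.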
Experiment [9] can be described thus: qHTS assay to test for compound auto fluorescence at 590 nm (red) in HEK293 cells (AID 720679). An outline of the steps: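 Plates of HEK293 cells (10% dialyzed FBS) are treated with 23 nL compound or DMSO vehicle after a 4-5 hr attachment period, incubated overnight at 37C, and read for red fluorescence at 540/590nm.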
A short description of experiment [10]: qHTS assay to test for compound auto fluorescence at 535 nm (green) in HEK293 cells (AID 720680).
Experiment [11] is described as follows: qHTS assay to test for compound auto fluorescence at 460 nm (blue) in HEK293 cell free culture (AID 720681). Further: potency means the concentration at half of the fitted maximal effect. An outline of the steps: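 Compounds were added to cell-free DMEM with 10% FBS and fluorescence read directly. The blue channel used 405 nm excitation and 460 nm emission, with triamterene as the reference fluorophore.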
Experiment [12] in a line: qHTS assay to test for compound auto fluorescence at 535 nm (green) in HEK293 cell free culture (AID 720682). An outline of the steps:
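Compounds were pin-transferred into cell-free DMEM with 10% FBS, and green fluorescence was read at excitation 485 nm and emission 535 nm. Intensities were expressed as fluorescein-equivalent values.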

Experiment [13] can be described thus: qHTS assay to test for compound auto fluorescence at 590 nm (red) in HEK293 cell free culture (AID 720683). An outline of the steps: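 Cell-free wells of DMEM with 10% FBS received compound, and intrinsic fluorescence was read at excitation/emission 540/590 nm. Values expressed as equivalence to Rose Bengal sodium.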
The nature of experiment [14]: qHTS assay to test for compound auto fluorescence at 590 nm (red) in HepG2 cell free culture (AID 720684). An outline of the steps: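 Compounds are added to culture medium (MEM, 10% FBS) lacking cells, then fluorescence is read at excitation 540 nm, emission 590 nm, with Rose Bengal sodium as the equivalency standard.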
Experiment [15] in a line: qHTS assay to test for compound auto fluorescence at 460 nm (blue) in HepG2 cell free culture (AID 720685). Further: potency means the concentration at half of the fitted maximal effect. An outline of the steps: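 Compound (23 nL) or DMSO pinned into cell-free MEM with 10% FBS; blue fluorescence read at 405/460 nm excitation/emission, expressed as auto-fluorescence equivalency to triamterene.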
A short description of experiment [16]: qHTS assay to test for compound auto fluorescence at 535 nm (green) in HepG2 cell free culture (AID 720686).
A short description of experiment [17]: qHTS assay to test for compound auto fluorescence at 460 nm (blue) in HepG2 cells (AID 720687). Further: potency means the concentration at half of the fitted maximal effect. An outline of the steps: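 HepG2 cells in MEM with 10% FBS, attached overnight at 37 C, were exposed to compound or DMSO for 1 hr at 37 C, 5% CO2. Blue fluorescence was read at 405/460 nm, with triamterene as reference fluorophore.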
Experiment [18] has as its target Glucocorticoid receptor (Homo sapiens) (UniProt P04150). As to the kind of experiment: qHTS assay to identify small molecule agonists of the glucocorticoid receptor (GR) signaling pathway (AID 720691; active means well fitted activation curve with a large enough effect in the signal ratio in the repeat runs, not every such curve was filed as active; the % refers to the signal ratio). An outline of the steps:
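Fluorescence intensity from LiveBLAzer B/G FRET substrate (2 h, room temperature) reports beta-lactamase expression driven by the glucocorticoid response element in GR-bla HeLa cells after 18 h compound exposure at 37 C.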

The target is the same in experiment [19]. As to the kind of experiment: qHTS assay to identify small molecule antagonists of the glucocorticoid receptor (GR) signaling pathway (AID 720692; active means well fitted inhibition curve with a large enough effect in the signal ratio in the repeat runs, not every such curve was filed as active; the % refers to the signal ratio). An outline of the steps:
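HeLa GR-bla cells; cmpd + dex 5 nM final, 18 h 37 C; LiveBLAzer B/G FRET substrate 2 h RT; fluorescence intensity read. Antagonist mode, qHTS.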

Experiment [20] can be described thus: qHTS assay to test for compound auto fluorescence at 590 nm (red) in HepG2 cells (AID 720674). An outline of the steps:
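HepG2 cells, 2,000 per well in MEM with 10% FBS, attached overnight at 37 C, then got 23 nL compound or DMSO. After 1 hr at 37 C, 5% CO2, red fluorescence was read at 540/590 nm against Rose Bengal sodium as reference.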

“And” between values parts separate entries of the source, which are not always exact repeats. Equal entries are not always repeated. Inconclusive results are not listed. Some structures have more than one record in an assay (separate samples or runs), and their calls can disagree. The source made the active and inactive calls. Unless noted, the call rests on the fitted dose curve; in most records, active means well fitted curve in the direction sought with a large enough effect in the repeat runs; inconclusive means weak or mixed curves; inactive means no such curve, though single readings can be large; an effect the other way counts as inactive or inconclusive.
Tags describe the fitted curve by direction and shape or compound fluorescence and quenching.

Chain of Glucocorticoid receptor (Homo sapiens) (P04150 whole entry, looked up): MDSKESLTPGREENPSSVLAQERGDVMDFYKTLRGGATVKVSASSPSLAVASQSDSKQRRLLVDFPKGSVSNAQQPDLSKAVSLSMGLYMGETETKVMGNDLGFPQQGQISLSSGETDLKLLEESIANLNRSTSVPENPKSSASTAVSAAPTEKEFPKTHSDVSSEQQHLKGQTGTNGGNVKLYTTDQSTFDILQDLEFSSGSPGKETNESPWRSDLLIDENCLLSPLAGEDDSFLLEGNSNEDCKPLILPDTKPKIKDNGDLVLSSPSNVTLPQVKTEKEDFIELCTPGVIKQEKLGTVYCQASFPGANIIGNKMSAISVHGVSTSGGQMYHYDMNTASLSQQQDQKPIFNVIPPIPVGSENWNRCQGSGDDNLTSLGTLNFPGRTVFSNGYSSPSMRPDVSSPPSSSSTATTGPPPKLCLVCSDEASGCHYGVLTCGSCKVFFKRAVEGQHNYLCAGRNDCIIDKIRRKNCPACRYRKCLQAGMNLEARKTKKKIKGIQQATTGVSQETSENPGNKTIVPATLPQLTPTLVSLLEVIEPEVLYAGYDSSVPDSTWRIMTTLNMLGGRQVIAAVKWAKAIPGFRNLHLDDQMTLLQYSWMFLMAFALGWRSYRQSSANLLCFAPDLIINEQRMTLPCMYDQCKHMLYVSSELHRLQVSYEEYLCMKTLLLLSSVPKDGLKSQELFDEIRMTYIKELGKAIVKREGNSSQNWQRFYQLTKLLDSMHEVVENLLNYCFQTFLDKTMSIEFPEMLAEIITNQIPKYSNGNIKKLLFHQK

Turning to `Cc1cccc(Oc2ccccc2)c1`, the Potency result in experiment [1], in experiment [2], in experiment [3], in [4], in experiment [5] and in experiment [6] was “inactive” in each case. Besides, the Potency entry in [8], in [11], in [15], in [17], in experiment [18] and in [19] was “inactive” each time. Moreover, the outcome in experiment [7], in experiment [9], in [10], in experiment [12], in experiment [13] and in [14] was inactive. Further, in experiment [16], the call was inactive.
Take `CC1=CC(=O)/C(=C(/C)O)C(=O)O1`: the Potency result in experiment [1], in [2], in experiment [3], in experiment [4], in experiment [5] and in experiment [8] was “inactive” throughout. In addition, the Potency result in experiment [11], in experiment [15], in [18] and in [19] was “inactive” each time. The molecule was called inactive in experiment [20], in experiment [7], in [9], in experiment [10], in experiment [12] and in [13]. Besides, the molecule was classed as inactive in [14] and in experiment [16].
`CC(=O)OC/C=C/c1ccccc1`: the Potency entry in experiment [1], in [2], in experiment [3], in [4], in experiment [5] and in experiment [6] was “inactive” in each case. The Potency entry in experiment [11], in [15], in [17] and in experiment [18] was “inactive” each time. The outcome in [20], in [7], in [9], in experiment [10], in [12] and in experiment [13] was inactive. The molecule was called inactive in [16].
In the case of `O=C(/C=C/c1ccc(O)c(O)c1)O[C@@H]1C[C@](O)(C(=O)O)C[C@@H](O)[C@H]1O`, the Potency result in [1], in [2], in experiment [3], in experiment [4], in experiment [5] and in [8] was “inactive” throughout. Also, the Potency entry in experiment [11], in [15], in experiment [17], in experiment [18] and in experiment [19] was “inactive” throughout. The molecule was called inactive in [20], in [7], in experiment [9], in [10], in experiment [12] and in experiment [13]. Also, the result in experiment [14] and in experiment [16] was inactive.
As to `Nc1nc(N)c2nc(CNc3ccc(C(=O)N[C@@H](CCC(=O)O)C(=O)O)cc3)cnc2n1`, the Potency entry in experiment [1] is “inactive and 57.1 nM (active)”; in [3], “inactive and 45.3 nM (active)”; in [8], “inactive and 39.8 µM [fluorescent] (active)”; in experiment [11], 39.8 µM (active); in experiment [15] it was 35.5 µM [fluorescent] (active); in experiment [17], 39.8 µM [fluorescent] (active). For the same molecule, the Potency result in experiment [2], in experiment [4], in experiment [5], in experiment [18] and in [19] was “inactive” each time. For the same molecule, the result in experiment [20], in experiment [7], in experiment [9], in experiment [10], in experiment [12] and in experiment [13] was inactive. In addition, the molecule was classed as inactive in [14] and in experiment [16].
For the molecule `c1ccc(CNCc2ccccc2)cc1`, the Potency entry in experiment [1], in [2], in [3], in experiment [4], in [5] and in experiment [8] was “inactive” throughout. Moreover, the Potency result in [11], in experiment [15], in experiment [17] and in [18] was “inactive” in each case. The molecule was classed as inactive in [20], in [7], in [9], in experiment [10], in experiment [12] and in [13]. Further, the molecule was classed as inactive in [14] and in experiment [16].
`CNS(=O)(=O)Cc1ccc2[nH]cc(CCN(C)C)c2c1`: the Potency result in experiment [1], in experiment [2], in experiment [3], in [4], in experiment [5] and in experiment [11] was “inactive” throughout. For the same molecule, the Potency entry in experiment [15], in experiment [17] and in experiment [18] was “inactive” throughout. The Potency in experiment [6] is 29.8 µM (active). Also, the result in experiment [20], in [7], in [9], in experiment [10], in [12] and in experiment [13] was inactive. Further, the molecule was classed as inactive in experiment [14] and in experiment [16].
